# Measured values reported in PubChem BioAssay (Tox21).
# Values joined by “and” are separate entries in the source; they are usually repeats but may differ in a detail not shown here. Equal values may be shown once. Inconclusive results are not listed. Entries that show only a call come without a potency. Some structures have more than one record in an assay (separate samples or runs), and their calls can disagree. Active and inactive are the calls of the source. Unless noted, calls come from the whole dose curve; as a rule, active = well fitted curve in the direction sought with a large enough effect in the repeat runs; inconclusive = weak or mixed curves; inactive = no such curve, though single readings can be large; an effect the other way counts as inactive or inconclusive.
# What was measured:
# [1] = system: thyroid hormone receptor (rat, GH3 cells); assay: qHTS assay to identify small molecule agonists of the thyroid receptor (TR) signaling pathway (AID 743066; calls by dose curve); conditions: GH3.TRE-Luc cells, TR agonist luciferase, 24 h; series mostly up to 83.9 µM
# [2] = molecular target: Estrogen receptor (Homo sapiens) (UniProt P03372); assay: qHTS assay to identify small molecule antagonists of the estrogen receptor alpha (ER-alpha) signaling pathway (AID 743069; active = well fitted curve in the direction sought with a large enough effect in the signal ratio in the repeat runs, not every such curve was filed as active; the % refers to the signal ratio); conditions: HEK293 ER-alpha-UAS-bla, beta-lactamase ratio, antagonist mode; series mostly up to 69.4 µM
# In short: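 Screening used a UAS-driven beta-lactamase reporter integrated into HEK293 cells expressing ER-alpha, stimulated with 17beta-estradiol alongside test compounds over 18 hr at 37C; signal came from LiveBLAzer B/G FRET fluorescence.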
# [3] = qHTS assay to identify small molecule antagonists of the estrogen receptor alpha (ER-alpha) signaling pathway - cell viability counter screen (AID 743074; calls by dose curve; note: nearly all actives have a fitted effect of over 45% in size); conditions: ERalpha-bla HEK293 viability, CellTiter-Glo luminescence, 18 h; series mostly up to 69.4 µM
# [4] = molecular target: Estrogen receptor (Homo sapiens) (UniProt P03372); assay: qHTS assay to identify small molecule agonists of the estrogen receptor alpha (ER-alpha) signaling pathway (AID 743075; calls by dose curve); conditions: HEK293 ER-alpha-UAS-bla, beta-lactamase FRET ratio, 18 h; series mostly up to 70.1 µM
# [5] = molecular target: Estrogen receptor (Homo sapiens) (UniProt P03372); assay: qHTS assay to identify small molecule agonists of the estrogen receptor alpha (ER-alpha) signaling pathway using the BG1 cell line (AID 743079); conditions: BG1Luc4E2 cells, ERE-luciferase agonist, 22 h; series mostly up to 70.3 µM; note: nearly all actives have a fitted effect of over 20% in size
# [6] = qHTS assay to identify small molecule antagonists of the estrogen receptor alpha (ER-alpha) signaling pathway using the BG1 cell line (AID 743080; calls by dose curve;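 note: BG1 cells stimulated with 17beta-estradiol alongside compound; nearly all actives have a fitted effect of over 25% in size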); conditions: BG1Luc4E2 ERE-luciferase antagonist mode, luminescence; series mostly up to 70.3 µM
# In short: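 BG1-Luc-4E2 cells (endogenous full-length ER-alpha, stable 4×ERE-luciferase) were starved 5 days in phenol-red-free medium with 10% charcoal-stripped FBS, plated 24 h, then given compound plus 17beta-estradiol for 21.5 h at 37 C; ONE-Glo luminescence read after 30 min.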
# [7] = qHTS assay to identify small molecule antagonists of the estrogen receptor alpha (ER-alpha) signaling pathway using the BG1 cell line - cell viability counter screen (AID 743081); conditions: BG1Luc4E2 viability, CellTiter-Fluor, 22 h; series mostly up to 70.3 µM;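 note: compound given together with 17beta-estradiol as the ER stimulus; nearly all actives have a fitted effect of over 45% in size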
# Aromatase (Homo sapiens) = Aromatase (Homo sapiens) (UniProt P11511); assay: qHTS assay to identify aromatase inhibitors (AID 743083); conditions: MCF-7 aro ERE, testosterone-driven ERE luciferase, 24 h; series mostly up to 70.3 µM; note: nearly all actives have a fitted effect of over 55% in size; note: potency is the fitted concentration of half-maximal effect
# [8] = qHTS assay to identify aromatase inhibitors - cell viability counter screen (AID 743084); conditions: MCF-7 aro ERE viability, CellTiter-Fluor, 24 h; series mostly up to 70.3 µM;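 note: cells stimulated with testosterone during compound exposure; nearly all actives have a fitted effect of over 55% in size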; note: potency is the fitted concentration of half-maximal effect
# [9] = molecular target: Aryl hydrocarbon receptor (Homo sapiens) (UniProt P35869); assay: qHTS assay to identify small molecule that activate the aryl hydrocarbon receptor (AhR) signaling pathway (AID 743085); conditions: HepG2 AhR-luc (HG2L7.5c1), luciferase, 24 h; series mostly up to 70.3 µM;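 note: HG2L7.5c1 human HepG2 liver cells with stably integrated DRE-driven firefly reporter; nearly all actives have a fitted effect of over 15% in size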
# In short: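 Measured in HG2L7.5c1 cells: CellTiter-Fluor signal (30 min incubation, 37C) for viability, then luciferase luminescence (30 min, room temperature). Compound contact time was 24 h at 37C, following a 5 h pre-incubation.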
# [10] = qHTS assay to identify small molecule that activate the aryl hydrocarbon receptor (AhR) signaling pathway - cell viability counter screen (AID 743086); conditions: HepG2-AhR-luc viability, CellTiter-Fluor, 24 h; series mostly up to 70.3 µM;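 note: HepG2 liver cells carrying the AhR DRE luciferase reporter; nearly all actives have a fitted effect of over 45% in size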
# In short: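 HepG2-AhR-luc (HG2L7.5c1) cells, 4000/well, were preincubated 5 h at 37C, exposed to compound in qHTS format for 24 hr at 37C, then given CellTiter-Fluor for 30 min; viability was read as fluorescence in the reporter wells.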
# [11] = molecular target: Peroxisome proliferator-activated receptor gamma (Homo sapiens) (UniProt P37231); assay: qHTS assay to identify small molecule agonists of the peroxisome proliferator-activated receptor gamma (PPARg) signaling pathway (AID 743094; active = well fitted activation curve with a large enough effect in the signal ratio in the repeat runs, not every such curve was filed as active; the % refers to the signal ratio); conditions: HEK293H PPARg-UAS-bla, beta-lactamase FRET ratio, 17 h; series mostly up to 57 µM
# In short: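 Fluorescence-based beta-lactamase readout in HEK293H PPARg UAS-bla cells after 17 h compound exposure (37C) and 1 h B/G FRET substrate incubation at room temperature.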
# [12] = molecular target: Peroxisome proliferator-activated receptor gamma (Homo sapiens) (UniProt P37231); assay: qHTS assay to identify small molecule antagonists of the peroxisome proliferator-activated receptor gamma (PPARg) signaling pathway (AID 743191; calls by dose curve; note: nearly all actives have a fitted effect of over 30% in size); conditions: HEK293H PPARg-UAS-bla, beta-lactamase ratio, antagonist, 17 h; series mostly up to 62.6 µM
# In short: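 GeneBLAzer PPARg UAS-bla HEK293H cells carrying a UAS-driven beta-lactamase reporter were plated at 3000 cells/well, preincubated 5 h at 37C, then given compound for 17 h at 37C; LiveBLAzer B/G FRET substrate was read after 1 h at room temperature.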
# [13] = qHTS assay to identify small molecule antagonists of the peroxisome proliferator-activated receptor gamma (PPARg) signaling pathway - cell viability counter screen (AID 743194); conditions: PPARg-bla HEK293H viability, CellTiter-Glo luminescence, 17 h, co-treated with 50 nM rosiglitazone; series mostly up to 62.6 µM; note: nearly all actives have a fitted effect of over 55% in size
# In short: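 PPARg-UAS-bla HEK293H cells were plated, rested 5 h at 37 C, then treated with compounds plus rosiglitazone (50 nM final) for 17 h at 37 C; viability was then read by CellTiter-Glo luminescence after 30 min at room temperature.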
# [14] = qHTS assay for small molecule agonists of the antioxidant response element (ARE) signaling pathway (AID 743202; active = well fitted activation curve with a large enough effect in the signal ratio in the repeat runs, not every such curve was filed as active; the % refers to the signal ratio; note: potency is the fitted concentration of half-maximal effect); conditions: HepG2 ARE-bla reporter, beta-lactamase FRET, 16 h; series mostly up to 73.3 µM
# In short: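 Steps: seed ARE-bla HepG2 cells (2,000/well); incubate 5 h at 37 C; add compounds by pin tool; incubate 16 h at 37 C; add FRET substrate; read fluorescence after 2 h at RT.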
# [15] = qHTS assay for small molecule agonists of the antioxidant response element (ARE) signaling pathway - cell viability counter screen (AID 743203; calls by dose curve; note: nearly all actives have a fitted effect of over 55% in size; note: potency is the fitted concentration of half-maximal effect); conditions: ARE-bla HepG2 viability, CellTiter-Glo luminescence, 16 h; series mostly up to 73.3 µM
# In short: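 Parallel cytotoxicity read-out for the ARE-bla screen: HepG2 reporter cells, 16 hrs with compounds, then CellTiter-Glo luminescence.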
# [16] = qHTS assay for small molecule activators of the heat shock response signaling pathway - cell viability counter screen (AID 743209); conditions: HSE-bla HeLa viability, CellTiter-Glo luminescence, 5 h; series mostly up to 62.6 µM; note: nearly all actives have a fitted effect of over 50% in size
# In short: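 To flag cytotoxic compounds, HSE-bla HeLa cells plated at 1500 cells/well were dosed for 5 h at 37 C, followed by the reporter FRET read and then CellTiter-Glo, with luminescence recorded 30 min after reagent addition.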
# [17] = qHTS assay to identify small molecule agonists of the peroxisome proliferator-activated receptor delta (PPARd) signaling pathway - cell viability counter screen (AID 743211); conditions: PPARd-bla HEK293H viability, CellTiter-Glo luminescence, 17 h; series mostly up to 62.6 µM; note: nearly all actives have a fitted effect of over 55% in size
# In short: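 Following 5 h plating at 37 C and 5% CO2, PPARd UAS-bla HEK293H cells took up test compounds for 17 h. Viability was quantified by luminescence 30 min after CellTiter-Glo addition at room temperature.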
# [18] = qHTS assay to identify small molecule antagonists of the thyroid receptor (TR) signaling pathway (AID 743065); conditions: GH3.TRE-Luc, T3-stimulated luciferase inhibition, 23.5 h; series mostly up to 70.3 µM; note: nearly all actives have a fitted effect of over 55% in size
# In short: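 GH3.TRE-Luc rat pituitary cells carrying two TR response elements driving luciferase were plated for 4 h, given compound plus 1 nM T3 (final), and incubated 23.5 h at 37 C. ONE-Glo luminescence measured reporter inhibition; CellTiter-Fluor fluorescence tracked cytotoxicity.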
# [19] = qHTS assay for small molecule activators of the heat shock response signaling pathway (AID 743210; active = well fitted activation curve with a large enough effect in the signal ratio in the repeat runs, with a control signal flat, not every such curve was filed as active; the % refers to the signal ratio;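 note: HeLa cells with beta-lactamase reporter driven by heat shock elements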); conditions: HeLa HSE-bla reporter, beta-lactamase ratio, 5 h; series mostly up to 62.6 µM
# In short: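 Activation of heat shock element-controlled beta-lactamase expression is measured in HeLa cells by LiveBLAzer FRET fluorescence, with compound exposure lasting 5 h at 37 C and substrate loading 2.5 h at room temperature.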
# Chain of Aromatase (Homo sapiens) (P11511 whole entry, looked up): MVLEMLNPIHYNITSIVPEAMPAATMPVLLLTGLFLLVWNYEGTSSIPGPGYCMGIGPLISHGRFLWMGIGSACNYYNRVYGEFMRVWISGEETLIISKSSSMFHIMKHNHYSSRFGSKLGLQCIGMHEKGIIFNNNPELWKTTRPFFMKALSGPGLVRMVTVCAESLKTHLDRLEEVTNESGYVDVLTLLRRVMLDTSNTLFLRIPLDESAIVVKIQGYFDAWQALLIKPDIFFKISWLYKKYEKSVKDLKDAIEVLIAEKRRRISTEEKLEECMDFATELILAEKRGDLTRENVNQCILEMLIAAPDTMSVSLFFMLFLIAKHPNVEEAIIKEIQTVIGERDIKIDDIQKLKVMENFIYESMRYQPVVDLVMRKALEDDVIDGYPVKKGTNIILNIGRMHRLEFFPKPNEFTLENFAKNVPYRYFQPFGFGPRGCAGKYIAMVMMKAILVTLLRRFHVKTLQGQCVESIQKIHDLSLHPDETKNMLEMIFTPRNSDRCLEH
# Chain of Aryl hydrocarbon receptor (Homo sapiens) (P35869 whole entry, looked up): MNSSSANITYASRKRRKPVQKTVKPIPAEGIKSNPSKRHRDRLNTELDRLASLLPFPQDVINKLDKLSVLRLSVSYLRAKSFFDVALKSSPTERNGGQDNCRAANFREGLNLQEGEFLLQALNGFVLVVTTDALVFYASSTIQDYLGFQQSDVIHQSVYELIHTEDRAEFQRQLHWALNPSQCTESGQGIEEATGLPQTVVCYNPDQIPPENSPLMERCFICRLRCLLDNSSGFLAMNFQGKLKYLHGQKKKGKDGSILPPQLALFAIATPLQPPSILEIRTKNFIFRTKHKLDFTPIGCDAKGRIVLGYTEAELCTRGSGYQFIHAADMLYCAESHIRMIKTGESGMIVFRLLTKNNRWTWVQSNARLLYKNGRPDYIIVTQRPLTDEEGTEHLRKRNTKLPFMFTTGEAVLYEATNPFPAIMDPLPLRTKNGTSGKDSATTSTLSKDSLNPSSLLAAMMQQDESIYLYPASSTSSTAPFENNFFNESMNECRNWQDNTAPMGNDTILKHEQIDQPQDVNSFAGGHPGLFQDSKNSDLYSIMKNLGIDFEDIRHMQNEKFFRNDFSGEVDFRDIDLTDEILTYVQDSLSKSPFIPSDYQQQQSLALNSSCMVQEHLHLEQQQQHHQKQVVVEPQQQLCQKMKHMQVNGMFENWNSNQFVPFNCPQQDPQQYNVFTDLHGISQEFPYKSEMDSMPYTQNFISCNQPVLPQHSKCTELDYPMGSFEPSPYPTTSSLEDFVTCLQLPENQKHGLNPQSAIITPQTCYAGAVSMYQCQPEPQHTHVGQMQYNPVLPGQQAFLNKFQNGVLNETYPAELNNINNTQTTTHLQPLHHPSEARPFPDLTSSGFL
# Chain of Peroxisome proliferator-activated receptor gamma (Homo sapiens) (P37231 whole entry, looked up): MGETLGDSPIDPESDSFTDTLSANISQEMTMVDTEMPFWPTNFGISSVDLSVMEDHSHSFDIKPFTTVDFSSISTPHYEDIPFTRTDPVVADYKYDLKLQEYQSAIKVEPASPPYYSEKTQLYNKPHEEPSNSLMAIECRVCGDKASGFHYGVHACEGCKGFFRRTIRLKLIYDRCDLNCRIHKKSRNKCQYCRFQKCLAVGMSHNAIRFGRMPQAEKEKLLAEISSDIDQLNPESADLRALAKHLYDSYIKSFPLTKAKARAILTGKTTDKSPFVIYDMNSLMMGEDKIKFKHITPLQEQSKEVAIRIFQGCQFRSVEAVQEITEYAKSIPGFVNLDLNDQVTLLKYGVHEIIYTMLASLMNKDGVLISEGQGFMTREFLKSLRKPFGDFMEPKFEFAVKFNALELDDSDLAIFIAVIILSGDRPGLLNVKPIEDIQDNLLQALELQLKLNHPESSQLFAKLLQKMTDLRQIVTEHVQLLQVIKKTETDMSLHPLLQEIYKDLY
# Chain of Estrogen receptor (Homo sapiens) (P03372 whole entry, looked up): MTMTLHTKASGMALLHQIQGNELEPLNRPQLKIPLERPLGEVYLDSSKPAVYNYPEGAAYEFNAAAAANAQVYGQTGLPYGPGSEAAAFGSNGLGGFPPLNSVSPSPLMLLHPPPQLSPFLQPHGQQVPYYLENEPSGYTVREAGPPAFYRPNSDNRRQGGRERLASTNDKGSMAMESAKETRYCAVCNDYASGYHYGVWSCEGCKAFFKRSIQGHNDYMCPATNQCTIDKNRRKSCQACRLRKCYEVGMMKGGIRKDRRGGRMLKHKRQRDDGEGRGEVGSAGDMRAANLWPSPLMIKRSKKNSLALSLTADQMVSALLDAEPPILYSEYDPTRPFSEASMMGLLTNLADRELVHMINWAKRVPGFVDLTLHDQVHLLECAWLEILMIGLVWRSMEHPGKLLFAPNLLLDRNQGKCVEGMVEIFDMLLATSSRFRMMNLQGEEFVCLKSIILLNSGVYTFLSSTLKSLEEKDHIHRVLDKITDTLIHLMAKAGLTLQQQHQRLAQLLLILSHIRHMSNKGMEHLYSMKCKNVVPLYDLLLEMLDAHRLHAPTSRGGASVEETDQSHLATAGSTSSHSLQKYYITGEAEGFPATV
Compound,outcome [1],Potency [2],outcome [3],Potency [4],Potency [5],outcome [6],Potency [7],Potency (Aromatase (Homo sapiens)),Potency [8],Potency [9],Potency [10],outcome [11],outcome [12],outcome [13],Potency [14],Potency [15],outcome [16],outcome [17],Potency [18],outcome [19]
Cc1ccc(C(C)C)c(O)c1,inactive,inactive,inactive,inactive,inactive,inactive,inactive,inactive and 54.5 µM (active),inactive and 61.1 µM (active),inactive,inactive,inactive,inactive,inactive,inactive,61.1 µM (active) and inactive,inactive,inactive,,
NC(=S)NNC(N)=S,inactive,,inactive,,,,inactive,inactive,inactive,,inactive,inactive,inactive,inactive,inactive,inactive,inactive,inactive,inactive,inactive
C=C(C)[C@H]1CC=C(C)C(=O)C1,inactive,,inactive,,,,inactive,inactive,inactive,,inactive,inactive,,inactive,inactive,inactive,inactive,inactive,inactive,inactive
COc1ccccc1OCC(O)CO (configuration not stated),inactive,,inactive,,,,inactive,inactive,inactive,inactive,inactive,inactive,inactive,inactive,inactive,inactive,inactive,inactive,inactive,
O=C1C(c2[nH]c3ccccc3c2O)=Nc2ccccc21,inactive,,inactive,,,,inactive,inactive,inactive,,inactive,,,inactive,18.8 µM (active),inactive,inactive,inactive,inactive,inactive
COc1ccc(CCC(C)=O)cc1,inactive,,inactive,,,,inactive,inactive,inactive,,inactive,inactive,inactive,inactive,inactive,inactive,inactive,inactive,inactive,
CC(C)CCCCCCCOC(=O)CCCCC(=O)OCCCCCCCC(C)C,inactive,,inactive,,,,inactive,inactive,inactive,inactive,inactive,inactive,inactive,,inactive,inactive,inactive,inactive,inactive,inactive
CCCCCCCCCCN,inactive,,,,,,inactive,inactive,inactive,inactive,inactive,,,inactive,inactive,inactive,inactive,inactive,inactive,inactive
O=C(O)/C=C/C(=O)O,,,,,,,,,,,,,,inactive,inactive,inactive,inactive,inactive,,
CC(O)CC(C)(C)O (configuration not stated),inactive,,,,,,inactive,inactive,inactive,,inactive,inactive,,inactive,inactive,inactive,inactive,inactive,inactive,inactive
CCOC(=O)c1ccc(N)cc1,inactive,,inactive,,,,inactive,inactive,inactive,,inactive,inactive,inactive,inactive,,inactive,inactive,inactive,inactive,inactive
N[C@H](Cc1c[nH]c2ccccc12)C(=O)O,inactive,,inactive,,,,inactive,inactive,inactive,,inactive,inactive,inactive,inactive,inactive,inactive,inactive,inactive,inactive,inactive
O=S(=O)(O)c1ccccc1,inactive,,inactive,,,,inactive,inactive,inactive,inactive,inactive,,,inactive,,inactive,inactive,inactive,inactive,inactive
O=C1c2ccccc2CCc2ccccc21,inactive,,inactive,,,,inactive,inactive,inactive,,inactive,inactive,inactive,inactive,inactive,inactive,inactive,inactive,inactive,inactive
